Assay outcomes (PubChem)
The list is not random: actives were taken first. Their share in the collection is about 2.6%.
Cardio protect: cardioprotection against H2O2-induced cell death, primary screen, uHTS, H9c2 cells, ATPLite luminescence | protection from H2O2 cell death, % at 20 µM | AID 588492, 2011 | 360,000 compounds, 0.63% hits | H9c2 cardiomyocytes, H2O2 injury protection, 2 h;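 active = compounds giving at least 50% protection of heart cells from peroxide-induced death in the single-dose screen, raw or plate-pattern-corrected value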
COUP-TFII inh: NR2F2 transcriptional activity inhibitors, primary screen, cell-based, luciferase reporter, HEK293T, luminescence. 370,000 compounds, 0.7% hits. inhibition, % at 8.6 µM. AID 686940, 2013. HEK293T NGFI-A luciferase reporter;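 active = inhibition above a per-plate cutoff, mean inhibition of test wells between control levels plus 3 SD, cut at about 38% in these data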;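 note: cells cotransfected with COUP-TFII expression vector driving the NGFI-A reporter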
Target sequence (P24468 whole entry, looked up): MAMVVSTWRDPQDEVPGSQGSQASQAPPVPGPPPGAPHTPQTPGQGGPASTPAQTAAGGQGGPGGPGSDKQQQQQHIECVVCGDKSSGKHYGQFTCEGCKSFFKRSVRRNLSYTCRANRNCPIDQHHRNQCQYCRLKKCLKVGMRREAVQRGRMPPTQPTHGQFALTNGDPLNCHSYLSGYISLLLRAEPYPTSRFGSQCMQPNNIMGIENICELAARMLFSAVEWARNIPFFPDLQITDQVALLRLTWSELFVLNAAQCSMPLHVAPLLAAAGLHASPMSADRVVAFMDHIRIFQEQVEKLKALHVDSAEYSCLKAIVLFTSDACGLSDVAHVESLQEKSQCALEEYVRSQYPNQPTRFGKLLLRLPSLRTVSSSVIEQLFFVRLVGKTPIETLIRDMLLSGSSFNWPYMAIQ
Jurkat NFkB inh: inhibitors of induced NF-kB luciferase reporter, primary screen, TCR NF-kB activation inhibitor project, cell-based, luminescence, uHTS; Jurkat, PMA/ionomycin-induced NF-kB luciferase reporter; inhibition, % at 4 µM; 330,000 compounds, 0.53% hits; in the data active = inhibition above about 50%
Gli-Sufu antag: Gli-Sufu pathway antagonists, primary screen, luciferase luminescence, Sufu-KO-LIGHT cells, uHTS | Sufu-KO-LIGHT fibroblasts, Gli luciferase reporter luminescence | inhibition, % at 5 µM | 340,000 compounds, 0.74% hits | AID 588413, 2011;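 active = inhibition above about 55%, limit read from the data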
697 NFkB inh: inhibitors of PMA/ionomycin-induced NF-kB reporter, 697 cells, primary screen, B-cell NF-kB inhibitor project, cell-based, luminescence, uHTS; 330,000 compounds, 0.33% hits; 697 B-cell NF-kB luciferase reporter, 16 h; inhibition, % at 4 µM; AID 435022, 2010; in the data active = inhibition above about 35%
TAG inh: inhibitors of triacylglycerol accumulation, primary screen, cell-based, uHTS, fluorescence, H9c2. H9c2 cells, Nile Red lipid (TAG) fluorescence; cells loaded with 200 µM oleic acid. 230,000 compounds, 0.66% hits. inhibition, % at 12.5 µM;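 active = pattern-corrected inhibition of lipid staining of at least 50% with the nuclear-stain viability signal not falling by more than 50%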
Of the large screens only hits and unclear results are named; the others gave an inactive call.

O=C(O)c1ccc(-[n+]2c(-c3ccccc3)cc(-c3ccccc3)cc2-c2ccccc2)cc1	none
Cc1sc2nc(COC(=O)Cc3ccccc3)[nH]c(=O)c2c1C	Cardio protect 53
C1CN(P2(N3CC3)=NP(N3CC3)(N3CC3)=NP(N3CC3)(N3CC3)=N2)CCO1 (configuration not stated)	none (no result: Jurkat NFkB inh, Gli-Sufu antag, 697 NFkB inh)
COc1cc2cc(C(=O)N3CC(COS(C)(=O)=O)c4ccc(O)cc43)[nH]c2c(OC)c1OC (configuration not stated)	Gli-Sufu antag 94 (no result: COUP-TFII inh, Jurkat NFkB inh, 697 NFkB inh)
N#Cc1c(Br)n(C2OC(CO)C(O)C2O)c2ncnc(N)c12 (configuration not stated)	TAG inh 52 (no result: Jurkat NFkB inh, 697 NFkB inh)
COCCCn1c(N)c(C(=O)OCCOC)c2nc3ccccc3nc21	none
CCCC1(CC(C)CC)C(=O)NC(=O)NC1=O (configuration not stated)	none (no result: Jurkat NFkB inh, Gli-Sufu antag, 697 NFkB inh)
Cc1ccccc1NP(=O)(Oc1ccccc1F)Oc1ccccc1F	Cardio protect 73 (no result: TAG inh)
CNc1ccc2oc(C[C@H]3O[C@@]4(CC[C@H]3C)O[C@H]([C@H](C)C(=O)c3ccc[nH]3)[C@H](C)C[C@H]4C)nc2c1C(=O)O	Gli-Sufu antag 83
O=C(N/N=C/c1c(O)n(CCC2=CCCCC2)c(=S)[nH]c1=O)c1ccccc1	Cardio protect 66 (no result: TAG inh)
C=C1C(C)C2C(Cc3ccccc3)NC(=O)C23C(OC(C)=O)C=CC(C)(O)CC(C)CC=CC3C1O (configuration not stated)	TAG inh 98 (no result: Jurkat NFkB inh, 697 NFkB inh)
CN1CCN(Cc2nc3ccccc3c(=O)[nH]2)CC1	Cardio protect 55 (no result: TAG inh)
COc1cccc(NC2=NCCS2)c1	none (no result: Cardio protect, Jurkat NFkB inh, Gli-Sufu antag, 697 NFkB inh, TAG inh)
CC(NC(=O)OCc1ccccc1)[P+](=O)O (configuration not stated)	none (no result: Cardio protect, Jurkat NFkB inh, Gli-Sufu antag, 697 NFkB inh, TAG inh)
CCOC(=O)c1c(N)n(CCCOC(=O)c2ccco2)c2nc3ccccc3nc12	TAG inh 53
CCN1CCN(c2nc3c(c(=O)[nH]2)CCCC3)CC1	Cardio protect 62
CC1Oc2cc3c(-c4c(O)cc(O)c5c(O)c6c(cc45)OC(C)C(C)C6=O)c(O)cc(O)c3c(O)c2C(=O)C1C (configuration not stated)	Gli-Sufu antag 68 (no result: COUP-TFII inh, TAG inh)
CCOC(=O)CC[C@@H]1CC[C@]2(CCCN(Cc3cccnc3)C2)O1	none (no result: Cardio protect, Jurkat NFkB inh, Gli-Sufu antag, 697 NFkB inh, TAG inh)
CNc1cc(Cl)c2nonc2c1[N+](=O)[O-]	TAG inh 79 (no result: Jurkat NFkB inh, 697 NFkB inh)
C[C@H]1[C@@H](OS(=O)(=O)O)C[C@@H]2C[C@H]([C@@H](O)c3cc(=O)[nH]c(=O)[nH]3)NC3=NC[C@H]1N32	Gli-Sufu antag 76 (no result: COUP-TFII inh, Jurkat NFkB inh, 697 NFkB inh, TAG inh)
C=C1C(=O)C(C)=C2C(=O)N3Cc4[nH]c5ccccc5c4CC3(C(=O)OC)C12 (configuration not stated)	none (no result: Cardio protect, Jurkat NFkB inh, Gli-Sufu antag, 697 NFkB inh, TAG inh)
COC12c3ccccc3-c3ccccc3C1C(C(=O)O)C2C(=O)O (configuration not stated)	none (no result: Jurkat NFkB inh, Gli-Sufu antag, 697 NFkB inh, TAG inh)
O=c1[nH]c2ccccc2n1C1CCN(C(c2cc3ccccc3o2)c2nnnn2-c2ccc3c(c2)OCCO3)CC1 (configuration not stated)	none (no result: Jurkat NFkB inh, Gli-Sufu antag, 697 NFkB inh, TAG inh)
CCOC(=O)[C@]12Cc3cc(C)ccc3[C@H]1N(C1CCCCC1)C(=O)c1ccccc12	none (no result: Cardio protect, Jurkat NFkB inh, Gli-Sufu antag, 697 NFkB inh, TAG inh)
CC(NC(=O)OC1CC2CCC1(C)C2(C)C)P(=O)(Oc1ccccc1)Oc1ccccc1 (configuration not stated)	none (no result: Cardio protect, Jurkat NFkB inh, Gli-Sufu antag, 697 NFkB inh, TAG inh)
O=C(Nc1ccccc1)c1cccn(Cc2ccccc2)c1=O	none (no result: TAG inh)
CC1CCC(C(C)C)C(OC(=O)Cn2c(COc3ccccc3)[n+](C)c3ccccc32)C1 (configuration not stated)	TAG inh 104
CC=CC(C)=CC(C)C(=O)CC(O)CC1CC(=O)NC(=O)C1 (configuration not stated)	COUP-TFII inh 39 (no result: Jurkat NFkB inh, Gli-Sufu antag, 697 NFkB inh)
CCCN1CCc2cccc3c2[C@H]1Cc1ccc(O)c(O)c1-3	Cardio protect 51 (no result: COUP-TFII inh)
C[C@@H]1CN([C@@H](C)CO)C(=O)CCCn2nncc2CO[C@H]1CN(C)C(=O)Oc1ccccc1	none (no result: Jurkat NFkB inh, Gli-Sufu antag, 697 NFkB inh)
COC(=O)C1=C(C(=O)OC)SC2(S1)C(C(=O)OC)=C(C(=O)OC)Sc1c2ssc1=O	none (no result: Jurkat NFkB inh, 697 NFkB inh)
CC12CCC(O)CC1CCC1C2CCC2(C)C(C3=CC(=O)OC3)C(O)CC12O (configuration not stated)	COUP-TFII inh 51 (no result: Jurkat NFkB inh, 697 NFkB inh)
CC(C)C[C@H]1N=C(c2ccccc2)c2ccccc2N(CC(=O)NC(C)(C)C)C1=O	none (no result: Cardio protect, Jurkat NFkB inh, Gli-Sufu antag, 697 NFkB inh, TAG inh)
CC(C)(C)c1ccc(O)c(N=Cc2c(O)ccc3ccccc23)c1	Cardio protect 51
COc1ccc(C(c2nnnn2-c2ccc(OC)cc2)N2CCC(n3c(=O)[nH]c4ccccc43)CC2)cc1 (configuration not stated)	none (no result: Jurkat NFkB inh, Gli-Sufu antag, 697 NFkB inh, TAG inh)
CC(C)(C)C(=O)N1Cc2cc(N3CCCCC3)ccc2-n2nncc2C1	none (no result: Jurkat NFkB inh, Gli-Sufu antag, 697 NFkB inh, TAG inh)
O=C1NCN(c2ccccc2)C12CCN(C(c1cccc3ccccc13)c1nnnn1C1CCCCC1)CC2 (configuration not stated)	none (no result: Jurkat NFkB inh, Gli-Sufu antag, 697 NFkB inh, TAG inh)
Cn1c(=O)c2c(nc(N/N=C/c3c(O)n(C4CCCCC4)c(=S)[nH]c3=O)n2C)n(C)c1=O	Cardio protect 68
O=P(/C=C1\OCc2ccccc21)(Oc1ccccc1)Oc1ccccc1	none (no result: Cardio protect, Jurkat NFkB inh, Gli-Sufu antag, 697 NFkB inh, TAG inh)
COc1ccc(CN2Cc3cc(N4CCCCC4)ccc3-n3nncc3C2)cc1	none (no result: Jurkat NFkB inh, Gli-Sufu antag, 697 NFkB inh, TAG inh)
C[C@]12CC[C@@H]3c4ccc(O)c(O)c4CC[C@H]3[C@@H]1CC[C@@H]2O	Cardio protect 121
COP(=O)(OC)C(C)NC(=O)OCc1ccccc1 (configuration not stated)	none (no result: Cardio protect, Jurkat NFkB inh, Gli-Sufu antag, 697 NFkB inh, TAG inh)
COc1ccc(-n2nnnc2C(CCSC)N2CCC3(CC2)C(=O)NCN3c2ccccc2)cc1 (configuration not stated)	none (no result: Jurkat NFkB inh, Gli-Sufu antag, 697 NFkB inh, TAG inh)
Cc1ccccc1-n1c(O)c(/C=N/Nc2nc3c(c(=O)n(C)c(=O)n3C)n2C)c(=O)[nH]c1=S	none
Oc1ccc(C[C@H]2NCCc3cc(O)c(O)cc32)cc1O	Cardio protect 57 (no result: TAG inh)
CC1=CC(C)CC(C)OC(=O)CC(c2ccc(O)cc2)NC(=O)C(Cc2c(Br)[nH]c3ccccc23)N(C)C(=O)C(C)NC(=O)C(C)C1 (configuration not stated)	Gli-Sufu antag 83, TAG inh 98 (no result: Jurkat NFkB inh, 697 NFkB inh)
Cc1cc(N2CCNC[C@H]2C)ccc1N1CC[C@H](O)C1	none (no result: Cardio protect, Jurkat NFkB inh, Gli-Sufu antag, 697 NFkB inh, TAG inh)
CCCCCn1c(=O)c(C(=O)Nc2cnccn2)c(O)c2ccccc21	Gli-Sufu antag 63
COc1cc(/C=C/c2nc3ccccc3c(=O)n2-c2ccc(O)cc2)ccc1O	Cardio protect 66 (no result: TAG inh)
Cn1c(=O)n(C)c2cc([N+](=O)[O-])c(N3CCNCC3)cc21	Gli-Sufu antag 57
CCOC(=O)[C@]12Cc3c(cc(OC)c(OC)c3OC)[C@H]1N(C1CCCCC1)C(=O)c1ccccc12	COUP-TFII inh 60 (no result: Cardio protect, Jurkat NFkB inh, Gli-Sufu antag, 697 NFkB inh, TAG inh)
COc1ccc(-n2c(/C=C/c3ccc(O)c(O)c3)nc3ccccc3c2=O)cc1	Cardio protect 57 (no result: TAG inh)
